# Measurements from PubChem BioAssay (Tox21).
# The source made the active and inactive calls. Where a call stands in place of a potency, no number is given. Calls come from the whole dose curve; as a rule, active = well fitted curve in the direction sought with a large enough effect in the repeat runs; inconclusive = weak or mixed curves; inactive = flat fitted curve, though single readings scatter.
# Assay: qHTS assay to test for compound auto fluorescence at 460 nm (blue) in HepG2 cell free culture (AID 720685)
# Settings: Cell-free culture medium, blue autofluorescence 405/460 nm; series mostly up to 46 µM
# From the text: U.S. Tox21 Program National Center for Advancing Translational Sciences [NCATS] NIH Chemical Genomics Center [NCGC] U.S. Environmental Protection Agency [EPA] National Institutes of Environmental Health Sciences [NIEHS] National Toxicology Program [NTP] U.S. Food and Drug Administration [FDA] Tox21 Assay Overview: Compound auto fluorescence often interferes with screening of the compound library against various biological targets and signaling pathways. Some of these compounds may have fluorophoric properties. Such properties may interfere with the assay outputs resulting in false positives and/or negatives. To decrease such complications and ensure the compound activities are relevant in terms of biological response, the Tox21 10K compound library was screened for auto fluorescence. From the fluorophores used as reporter signals in our screening assays, the auto fluorescence equivalencies of compounds against three fluorophores have been evaluated: Triamterene, Fluorescein and Rose Bengal sodium for blue, green and red fluorescence, respectively. The fluorescence intensities were measured using Excitation/Emission wavelengths at 405/460nm, 485/535nm and 540/590nm for blue, green and red labels, respectively. This assay includes the blue fluorescence data.
# Tox21 Assay Protocol Summary: 5 uL of culture medium (MEM containing 10% FBS) per well was dispensed into black wall/clear bottom 1536-well plates using a Multidrop Combi Dispenser (ThermoFisher Scientific, Waltham, MA). After 23 nL compound or DMSO vehicle was transferred into assay plate by a pintool work station (Kalypsys, San Diego, CA), fluorescence intensities in the assay plates were measured by an Envision (PerkinElmer, Shelton, CT) plate reader using three labels for measuring blue, green and red fluorescence at […] 460, 535 and 590nm respectively.
row,Structure (SMILES),Potency
1,Oc1ccc2c3c1O[C@H]1[C@@H](O)C=C[C@H]4[C@H](C2)NCC[C@@]341,inactive
2,C=CCN(C1=NCCN1)c1c(Cl)cccc1Cl,inactive
3,CCN(CC)CCO[C@H]1CC[C@@]2(C)C(=CC[C@@H]3[C@@H]2CC[C@]2(C)C(=O)CC[C@@H]32)C1,inactive
4,CCOc1ccc2c3c1O[C@H]1[C@@H](O)C=C[C@H]4[C@@H](C2)N(C)CC[C@@]341,inactive
5,CCC1(c2ccccc2)C(=O)NC(=O)N(C)C1=O (stereo not given),inactive
6,CC(C)CCC(=O)O[C@H]1CC[C@H]2[C@@H]3CCC4=CC(=O)CC[C@]4(C)[C@H]3CC[C@]12C,inactive
7,CCNC1(c2cccs2)CCCCC1=O (stereo not given),inactive
8,CCC1C(C)=NN=C(c2ccc(OC)c(OC)c2)c2cc(OC)c(OC)cc21 (stereo not given),inactive
9,CCC1(c2ccccc2)C(=O)NC(=O)N(C(=O)c2ccccc2)C1=O (stereo not given),inactive
10,O=C(O)/C=C\C(=O)O,inactive
11,Clc1ccccc1-c1ccccc1Cl,inactive
12,O.O.O.O=C([O-])C(O)C(O)C(=O)[O-].O=C([O-])C(O)C(O)C(=O)[O-].[K+].[K+].[Sb].[Sb] (stereo not given),inactive
13,CCCCCCC(=O)O[C@H]1CC[C@H]2[C@@H]3CC[C@H]4CC(=O)C=C(C)[C@]4(C)[C@H]3CC[C@]12C,inactive
14,CC(C)NC(C)Cc1ccc(I)cc1 (stereo not given),inactive
15,COC(=O)[C@]12CCC(C)(C)C[C@H]1[C@H]1C(=O)C=C3[C@@]4(C)C=C(C#N)C(=O)C(C)(C)[C@@H]4CC[C@@]3(C)[C@]1(C)CC2,inactive
16,Cc1ccccc1-n1c(C)nc2ccccc2c1=O,inactive
17,CN1C(=O)CC(=O)N(c2ccccc2)c2cc(Cl)ccc21,inactive
18,C[C@@H]1[C@@H]2Cc3ccc(O)cc3[C@@]1(C)CCN2CC1CC1,inactive
19,CCNC(C)Cc1cccc(C(F)(F)F)c1 (stereo not given),inactive
20,O=C1CCO1,inactive

row,Structure (SMILES),Potency
1,Cc1nnc2n1-c1sc(CCc3ccc(CC(C)C)cc3)cc1C(c1ccccc1Cl)=NC2C (stereo not given),inactive
2,N#CC1(N2CCCCC2)CCCCC1,inactive
3,C[N+]1(C)CCCCC1COC(=O)C(O)(c1ccccc1)c1ccccc1 (stereo not given),inactive
4,O=C1C[C@@H]2OCC=C3CN4CC[C@]56c7ccccc7N1[C@H]5[C@H]2[C@H]3C[C@H]46 (tested in a mixture with another compound),inactive
5,CCCCNCC(O)c1ccc(O)cc1 (stereo not given),inactive
6,CCCCCc1cc(O)c2c(c1)OC(C)(C)[C@@H]1CCC(C)=C[C@@H]21,inactive
7,COC(=O)[C@H]1[C@@H](OC(=O)c2ccccc2)C[C@@H]2CC[C@H]1N2C,inactive
8,F/C(COc1ccc2c(c1)[nH]c1ccccc12)=C1/CN2CCC1CC2,inactive
9,C[C@]12C=CC(=O)C=C1CC[C@@H]1[C@@H]2CC[C@]2(C)OC(=O)CC[C@@H]12,inactive
10,CCC(C)(S(=O)(=O)CC)S(=O)(=O)CC,inactive
11,CN[C@H]1C[C@@H](N)[C@H](O)[C@@H](O[C@@H]2O[C@H](CO)[C@H](O)[C@@H]3OC4(O[C@H]23)O[C@H](C(N)CO)[C@H](O)[C@H](O)[C@H]4O)[C@@H]1O (stereo not given in full),inactive
12,CCC(N)Cc1c[nH]c2ccccc12 (stereo not given),inactive
13,CCNCC(O)c1cccc(O)c1 (stereo not given),inactive
14,C[C@]12CC[C@H](OS(=O)(=O)O)CC1=CC[C@@H]1[C@@H]2CC[C@]2(C)C(=O)CC[C@@H]12,inactive
15,O=c1[nH]cc(N(CCCl)CCCl)c(=O)[nH]1,inactive
16,CC(=O)[C@@]1(O)CC[C@H]2[C@@H]3CCC4=CC(=O)CC[C@]4(C)C3(F)[C@@H](O)C[C@@]21C (stereo not given in full),inactive
17,C[C@]12CC[C@H](O)C[C@H]1CC[C@@H]1[C@@H]2CC[C@]2(C)[C@@H](c3ccc(=O)oc3)C[C@H]3O[C@]132,inactive
18,CCC1(CC)C(=O)NC(=O)N(C)C1=O,inactive
19,CC(C)(O)[C@@H]1[C@H]2OC(=O)[C@@H]1[C@]1(O)C[C@H]3O[C@]34C(=O)O[C@H]2[C@]14C,inactive
20,CC(=O)O[C@H]1CC[C@H]2[C@@H]3CCC4=CC(=O)CCC4=C3C=C[C@]12C,inactive
